Data taken from PubChem BioAssay (Tox21).
Unmarked numbers belong to inactive results. Results filed as inconclusive are left out. Active and inactive are the calls of the source. Calls come from the whole dose curve.

These compounds were tested against 5-hydroxytryptamine receptor 2A (Homo sapiens) (UniProt P28223) (assay: 5-hydroxytryptamine receptor 2A (HTR2A) small molecule agonists, cell-based qHTS assay (AID 1963587; note: nearly all actives have a fitted effect of over 30% in size)). Conditions: HTR2A-CHO cells, calcium flux fluorescence, agonist mode; series mostly up to 76.8 µM; activation: at the top concentration.
Sequence of 5-hydroxytryptamine receptor 2A (Homo sapiens) (P28223 whole entry, looked up): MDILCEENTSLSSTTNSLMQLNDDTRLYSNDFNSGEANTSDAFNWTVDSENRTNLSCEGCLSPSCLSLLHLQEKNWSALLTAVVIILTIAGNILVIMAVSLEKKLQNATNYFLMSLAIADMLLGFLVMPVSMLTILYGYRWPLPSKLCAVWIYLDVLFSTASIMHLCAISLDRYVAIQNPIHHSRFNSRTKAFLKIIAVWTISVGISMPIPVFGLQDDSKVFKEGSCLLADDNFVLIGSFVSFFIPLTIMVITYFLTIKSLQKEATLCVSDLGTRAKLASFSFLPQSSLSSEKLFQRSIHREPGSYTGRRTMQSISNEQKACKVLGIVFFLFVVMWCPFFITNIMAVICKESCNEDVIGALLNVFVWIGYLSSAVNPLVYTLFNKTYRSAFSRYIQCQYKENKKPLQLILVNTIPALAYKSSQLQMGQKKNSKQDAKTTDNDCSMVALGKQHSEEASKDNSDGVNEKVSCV
How it was run: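 HTR2A-CHO cells, plated 18 h at 37 C/5% CO2, dye-loaded 1 h at 37 C; compounds in DMSO added by pin tool (agonist mode). Intracellular calcium flux read as kinetic fluorescence on FDSS over 2 min at 1 s intervals.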
% is set by controls: 0 for no effect and ±100 for the full control effect.

SMILES | activation | Potency
Nc1nc(=O)n([C@@H]2O[C@H](CO)[C@@H](O)[C@@H]2F)cc1I | 2.32% [at 35.6 µM] | –
Cc1cc(C)cc(O)c1 | -3.94% | –
COc1cc(C(=O)N2CCOCC2)cc(OC)c1OC | -1.68% [at 35.6 µM] | –
CCCO | -1.26% | –
CC12CCC(C1)C(C)(C)C2O (configuration not stated) | 1.41% | –
[O]=[Zr] | -2.26% | –
C1CCC(SSC2CCCCC2)CC1 | -1.06% | –
CCCC[C@H]1CN(CC2CCOCC2)C(=O)OC12CCN(C1(C)CCN(C(=O)c3c(C)ncnc3C)CC1)CC2 | 0.225% | –
Cc1ccccc1S(=O)(=O)O | 1.77% | –
NC(=O)c1ccc(N)cc1 | 5.39% | –
FC(F)(F)C(Cl)Br (configuration not stated) | – | inactive
CCCCCCCCSCCO | 4.07% | –
Cc1ccccc1C(N)=O | 3.27% | –
CC12CC3CC(C)(C1)CC(N)(C3)C2 | 0.301% [at 35.6 µM] | –
O[C@@H]([C@H](O)[C@H](O)CBr)[C@H](O)CBr | -0.0732% | –
CCOc1ccc(N)c([N+](=O)[O-])c1 | -1.55% | –
CC(=O)NCc1c(I)c(NC(C)=O)c(I)c(C(=O)O)c1I | -0.838% [at 35.6 µM] | –
Nc1cc([N+](=O)[O-])ccc1Cl | -8.4% | –
Cc1c(C(=O)c2c[nH]n(C)c2=O)ccc(S(C)(=O)=O)c1C1=NOCC1 | 1.5% [at 35.6 µM] | –
CC(C[N+](C)(C)C)OC(N)=O (configuration not stated) | 1.19% [at 35.6 µM] | –

SMILES | activation | Potency
O=S(=O)(O)c1ccccc1O | 4.83% | –
Cc1cccc(N(C)C)c1 | 2.45% | –
OCC1CCC(CO)CC1 (configuration not stated) | -0.148% | –
C=CCOC(=O)CCCCCC | -0.538% | –
CCN(CC)S(=O)(=O)c1ccc(C(=O)O)cc1 | -0.654% [at 35.6 µM] | –
NNS(=O)(=O)c1ccc(Oc2ccc(S(=O)(=O)NN)cc2)cc1 | 0.708% | –
O=Cc1ccc(C(=O)O)cc1 | 4.68% | –
COCCOCCOCCOCCOC | -0.812% | –
C=C(C)[C@H]1CC=C(C)CC1 | 1.03% | –
CC(C)C1CCC(O)CC1 (configuration not stated) | 1.05% | –
C=CC(C)(CCC=C(C)C)OC(=O)CC (configuration not stated) | 4.81% | –
[O-][n+]1ccc(Cl)cc1 | -0.43% | –
CC(C)CCO | -1.95% | –
O=C(O)CCS | 2.54% | –
Cc1cc(C)c(N=Nc2c(O)c(S(=O)(=O)O)cc3cc(S(=O)(=O)O)ccc23)cc1C | -1.44% [at 7.02 µM] | –
Cc1ccc(Nc2ccc(O)c3c2C(=O)c2ccccc2C3=O)cc1 | 0.63% | –
C1=COCCC1 | -0.0186% | –
NCCNCCN | -1.21% | –
CC(=O)N1C[C@H](O)C[C@H]1C(=O)O | -9.84% [at 35.6 µM] | –

Each compound was assayed against Muscarinic acetylcholine receptor M1 (Homo sapiens) (UniProt P11229) (assay: Cholinergic receptor muscarinic 1 (CHRM1) small molecule antagonists, cell-based qHTS assay (AID 1963588; note: nearly all actives have a fitted effect of over 40% in size)). Conditions: CHRM1-CHO antagonist mode, calcium flux fluorescence; series mostly up to 61.5 µM; activity, negative = inhibition: at the top concentration.
Sequence of Muscarinic acetylcholine receptor M1 (Homo sapiens) (P11229 whole entry, looked up): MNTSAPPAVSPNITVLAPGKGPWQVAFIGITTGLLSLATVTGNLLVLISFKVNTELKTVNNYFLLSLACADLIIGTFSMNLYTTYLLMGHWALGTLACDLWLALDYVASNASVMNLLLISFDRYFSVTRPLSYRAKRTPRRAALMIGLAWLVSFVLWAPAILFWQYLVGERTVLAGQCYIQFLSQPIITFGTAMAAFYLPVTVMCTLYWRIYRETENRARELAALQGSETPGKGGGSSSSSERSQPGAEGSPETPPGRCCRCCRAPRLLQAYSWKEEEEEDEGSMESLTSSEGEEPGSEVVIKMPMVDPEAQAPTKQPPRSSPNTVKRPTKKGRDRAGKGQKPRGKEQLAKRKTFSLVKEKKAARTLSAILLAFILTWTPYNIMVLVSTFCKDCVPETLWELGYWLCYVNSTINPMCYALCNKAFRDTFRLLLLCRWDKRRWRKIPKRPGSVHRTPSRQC
How it was run: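 CHRM1-CHO calcium-flux assay, antagonist mode. Cells were seeded 18 h, dye-loaded 1 h at 37 C and given compound for 5 min at RT, then acetylcholine was added at 50nM. FDSS fluorescence was read 3 min; 15 concentrations, three runs.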

SMILES | activity, negative = inhibition | Potency
Nc1nc(=O)n([C@@H]2O[C@H](CO)[C@@H](O)[C@@H]2F)cc1I | 2.07% [at 28.3 µM] | –
Cc1cc(C)cc(O)c1 | – | inactive
COc1cc(C(=O)N2CCOCC2)cc(OC)c1OC | -1.51% [at 28.3 µM] | –
CCCO | 17.8% | –
CC12CCC(C1)C(C)(C)C2O (configuration not stated) | 4.69% | –
[O]=[Zr] | -5.42% | –
C1CCC(SSC2CCCCC2)CC1 | 26.2% | –
CCCC[C@H]1CN(CC2CCOCC2)C(=O)OC12CCN(C1(C)CCN(C(=O)c3c(C)ncnc3C)CC1)CC2 | -6.22% | –
Cc1ccccc1S(=O)(=O)O | 2.14% | –
NC(=O)c1ccc(N)cc1 | -17% | –
FC(F)(F)C(Cl)Br (configuration not stated) | – | inactive
CCCCCCCCSCCO | -2.33% | –
Cc1ccccc1C(N)=O | 21.8% | –
CC12CC3CC(C)(C1)CC(N)(C3)C2 | -7.66% [at 28.3 µM] | –
O[C@@H]([C@H](O)[C@H](O)CBr)[C@H](O)CBr | 16% | –
CCOc1ccc(N)c([N+](=O)[O-])c1 | 4.49% | –
CC(=O)NCc1c(I)c(NC(C)=O)c(I)c(C(=O)O)c1I | -1.16% [at 28.3 µM] | –
Nc1cc([N+](=O)[O-])ccc1Cl | -15.9% | –
Cc1c(C(=O)c2c[nH]n(C)c2=O)ccc(S(C)(=O)=O)c1C1=NOCC1 | -19.3% [at 28.3 µM] | –
CC(C[N+](C)(C)C)OC(N)=O (configuration not stated) | -20.3% [at 28.3 µM] | –

SMILES | activity, negative = inhibition | Potency
O=S(=O)(O)c1ccccc1O | 26.9% | –
Cc1cccc(N(C)C)c1 | 2.62% | –
OCC1CCC(CO)CC1 (configuration not stated) | 15.2% | –
C=CCOC(=O)CCCCCC | 3.8% | –
CCN(CC)S(=O)(=O)c1ccc(C(=O)O)cc1 | -0.807% [at 28.3 µM] | –
NNS(=O)(=O)c1ccc(Oc2ccc(S(=O)(=O)NN)cc2)cc1 | -3.44% | –
O=Cc1ccc(C(=O)O)cc1 | -10.5% | –
COCCOCCOCCOCCOC | -4.2% | –
C=C(C)[C@H]1CC=C(C)CC1 | 8.13% | –
CC(C)C1CCC(O)CC1 (configuration not stated) | -15.6% | –
C=CC(C)(CCC=C(C)C)OC(=O)CC (configuration not stated) | -3.56% | –
[O-][n+]1ccc(Cl)cc1 | 1.91% | –
CC(C)CCO | 0.942% | –
O=C(O)CCS | -0.88% | –
Cc1cc(C)c(N=Nc2c(O)c(S(=O)(=O)O)cc3cc(S(=O)(=O)O)ccc23)cc1C | 26.6% [at 5.58 µM] | –
Cc1ccc(Nc2ccc(O)c3c2C(=O)c2ccccc2C3=O)cc1 | -11.5% | –
C1=COCCC1 | -4% | –
NCCNCCN | -5.21% | –
CC(=O)N1C[C@H](O)C[C@H]1C(=O)O | 55.3% [at 28.3 µM] | –

Each compound was assayed against Muscarinic acetylcholine receptor M1 (Homo sapiens) (UniProt P11229) (assay: Cholinergic receptor muscarinic 1 (CHRM1) small molecule agonists, cell-based qHTS assay (AID 1963589; note: nearly all actives have a fitted effect of over 35% in size; note: potency is the fitted concentration of half-maximal effect)). Conditions: CHRM1-CHO cells, agonist mode, calcium flux fluorescence; series mostly up to 76.8 µM; activation: at the top concentration.
How it was run: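 Stable CHRM1-CHO cells (human receptor) were incubated 18 h, dye-loaded for 1 h at 37 C and exposed to test compounds for agonist activity, with calcium-dependent fluorescence followed kinetically.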

SMILES | activation | Potency
Nc1nc(=O)n([C@@H]2O[C@H](CO)[C@@H](O)[C@@H]2F)cc1I | -0.11% [at 35.3 µM] | –
Cc1cc(C)cc(O)c1 | -0.132% | –
COc1cc(C(=O)N2CCOCC2)cc(OC)c1OC | -0.154% [at 35.3 µM] | –
CCCO | -0.201% | –
CC12CCC(C1)C(C)(C)C2O (configuration not stated) | 0.0934% | –
[O]=[Zr] | -0.487% | –
C1CCC(SSC2CCCCC2)CC1 | 0.614% | –
CCCC[C@H]1CN(CC2CCOCC2)C(=O)OC12CCN(C1(C)CCN(C(=O)c3c(C)ncnc3C)CC1)CC2 | -1.17% | –
Cc1ccccc1S(=O)(=O)O | -0.228% | –
NC(=O)c1ccc(N)cc1 | -0.292% | –
FC(F)(F)C(Cl)Br (configuration not stated) | – | inactive
CCCCCCCCSCCO | -0.858% | –
Cc1ccccc1C(N)=O | -0.495% | –
CC12CC3CC(C)(C1)CC(N)(C3)C2 | 0.936% [at 35.3 µM] | –
O[C@@H]([C@H](O)[C@H](O)CBr)[C@H](O)CBr | 1.14% | –
CCOc1ccc(N)c([N+](=O)[O-])c1 | 0.022% | –
CC(=O)NCc1c(I)c(NC(C)=O)c(I)c(C(=O)O)c1I | 0.365% [at 35.3 µM] | –
Nc1cc([N+](=O)[O-])ccc1Cl | -1% | –
Cc1c(C(=O)c2c[nH]n(C)c2=O)ccc(S(C)(=O)=O)c1C1=NOCC1 | 0.074% [at 35.3 µM] | –
CC(C[N+](C)(C)C)OC(N)=O (configuration not stated) | – | 2390 nM (active)

SMILES | activation | Potency
O=S(=O)(O)c1ccccc1O | 1.13% | –
Cc1cccc(N(C)C)c1 | 0.107% | –
OCC1CCC(CO)CC1 (configuration not stated) | -0.52% | –
C=CCOC(=O)CCCCCC | 0.171% | –
CCN(CC)S(=O)(=O)c1ccc(C(=O)O)cc1 | 0.169% [at 35.3 µM] | –
NNS(=O)(=O)c1ccc(Oc2ccc(S(=O)(=O)NN)cc2)cc1 | 0.757% | –
O=Cc1ccc(C(=O)O)cc1 | -0.234% | –
COCCOCCOCCOCCOC | 0.359% | –
C=C(C)[C@H]1CC=C(C)CC1 | -0.186% | –
CC(C)C1CCC(O)CC1 (configuration not stated) | -0.082% | –
C=CC(C)(CCC=C(C)C)OC(=O)CC (configuration not stated) | 0.976% | –
[O-][n+]1ccc(Cl)cc1 | -0.0313% | –
CC(C)CCO | 0.311% | –
O=C(O)CCS | -0.0508% | –
Cc1cc(C)c(N=Nc2c(O)c(S(=O)(=O)O)cc3cc(S(=O)(=O)O)ccc23)cc1C | -0.143% [at 6.97 µM] | –
Cc1ccc(Nc2ccc(O)c3c2C(=O)c2ccccc2C3=O)cc1 | 0.149% | –
C1=COCCC1 | 0.257% | –
NCCNCCN | – | inactive
CC(=O)N1C[C@H](O)C[C@H]1C(=O)O | -2.12% [at 35.3 µM] | –
